Assay results from publication PMC8769072, “Proteome‐scale mapping of binding sites in the unstructured regions of the human proteome” (Molecular Systems Biology, 2022).

Biological target: YAP1 169-207, P46937
Sequence (P46937 169-207): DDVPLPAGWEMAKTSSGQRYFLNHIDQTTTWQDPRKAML

Selected by phage display, active:
AAATAGAPTALPAYPA [TMEM158, Q8WZ71] confidence 2
PSAMLPIYPAIDIDAQ [ANKRD17, O75179] confidence 2
SMAPPAYSLYTPEPPP confidence 3
PPAYEDVVHRPGTPPP [WBP1, Q96G27] confidence 3
TGTPQESLPTYTQTLR [STPG3, Q8N7X2] confidence 3
IELLPSYSTATLIDEP [SLC34A2, O95436] confidence 3
EPPPSYDEAVKMAKPR confidence 3
SVLPPSYASDRLSGNN [ALKBH5, Q6P6C2] confidence 2
LPPYPEHLTSPLSPAQ [ZNF783, Q6ZMS7] confidence 2
ASSAPALETDSSPPPY confidence 2
EYQQVPNSDPPRYEFL [MAGEB18, Q96M61] confidence 2
SSATLPPPYQLINVPP [GAB1, Q13480] confidence 4
DGKGAKPPEYRNYQIV [MFSD6, Q6ZSS7] confidence 3
APHPYSPQPPPYHELS [DVL2, O14641] confidence 3
HPPTYVQNVVPQNTPM [ARID2, Q68CP9] confidence 2
HEVVLRTAAPPDYTLA [NLGN1, Q8N2Q7] confidence 3
YTREGEPLPPPYSLRE [TPSG1, Q9NRR2] confidence 3
NNSLPPYAQGLASPQG [TBP, P20226] confidence 3
TEVYGEFYPVPPPYSV confidence 4
LYPPPSHAAEDSLPPY [TMEM59L, Q9UK28] confidence 2
ADTPPPAYLPPEDPMT [SMAD1, Q15797] confidence 2

Biological target: USP7 53-206, Q93009
Sequence (Q93009 53-206): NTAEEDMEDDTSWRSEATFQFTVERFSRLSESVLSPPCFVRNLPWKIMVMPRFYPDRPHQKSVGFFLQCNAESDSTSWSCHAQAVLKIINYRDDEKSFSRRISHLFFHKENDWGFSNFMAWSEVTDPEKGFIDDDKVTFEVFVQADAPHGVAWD

Selected by phage display, active:
GISDGPSVSALTNGFD [PARN, O95453] confidence 3
SIAQPSTSSLHSHSSL [TCF7L2, Q9NQB0] confidence 3
ASSSLTVTDSTLWSQS [MAGEA8, P43361] confidence 3
ASSSSPSLSGTSYSFS [IPCEF1, Q8WWN9] confidence 4
SSSAASTSSSSSAVAS [TRIP12, Q14669] confidence 2
PGSNSTGSEVASMSSQ [ISL1, P61371] confidence 3
TDSIHSAHSSHSLSRD [UNC13B, O14795] confidence 2
PVQSPLATAASASTSV [PROSER1, Q86XN7] confidence 3
QGELLEAPSSSSAPLP [RNF135, Q8IUD6] confidence 2
GSSGSQEQLVSIASSS [PER3, P56645] confidence 3
VPANGEMSSSHSAQSM [TP73, O15350] confidence 3
ALSDSPSNSSYVETPR [TUBGCP5, Q96RT8] confidence 3
SQVTGMSLQIPSSSTG [MAMLD1, Q13495] confidence 3
TVDANGVVSLVGGPSV [SCN1A, P35498] confidence 3

Biological target: WDR5 21-334, P61964

Selected by phage display, active:
SARSTPLTVDRSPDSS [PDZRN4, Q6ZMN7] confidence 2
SARSGYVIQGSSDLIA [SVEP1, Q4LDE5] confidence 2
SARVNPQDGTNTLTRI [EHMT1, Q9H9B1] confidence 2
IPTSRSTPYKPIDDRI [SPATA5, Q8NB90] confidence 2
ARTVLWNPEDLIPLPI [ZC3H4, Q9UPT8] confidence 2
PQNRTSAYSLEHADLG [SIPA1, Q96FS4] confidence 2
WEQDGGRWLPGHAMAM [RRAD, P55042] confidence 2
DFTAPDVWYPGGMVSR [AR, P10275] confidence 2
NQAVNFLRMSARVDAV [CHMP1B, Q7LBR1] confidence 2

Biological target: VASP 1-114, P50552
Sequence (P50552 1-114): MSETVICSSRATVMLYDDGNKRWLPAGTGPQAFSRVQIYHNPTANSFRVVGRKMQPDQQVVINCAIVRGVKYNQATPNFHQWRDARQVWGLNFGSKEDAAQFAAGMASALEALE

Selected by phage display, active:
DFPPPPPDLEQLRLTD [VCL, P18206] confidence 2
IPSEEWPNPPTLQEAG [FAF2, Q96CS3] confidence 4
FPPPPLPDSAIFLPPS [INPPL1, O15357] confidence 3
FPPPPPETELPLPPIE [RAPH1, Q70E73] confidence 3
MAWPKLPAPWLLLATW [ILDR1, Q86SU0] confidence 2
PAKIETDYWPAPPSLA [DMTN, Q08495] confidence 2
VYSMDDFPPPPPHTVA [SHROOM3, Q8TF72] confidence 4
GDLQTWFFPPPPAGSV [TEX44, Q53QW1] confidence 2
FPAPPSHWLFGHIQEL [CYP4A11, Q02928] confidence 2
LVPPALDLSWIWPAPP [C1orf159, Q96HA4] confidence 3
SPVFPPPPPEALIPFA [NHSL1, Q5SYE7] confidence 3
SMADFPPPEEAFFSVA [KIAA1522, Q9P206] confidence 2
WPDPPDLPTVDPISSS [MRPL43, Q8N983] confidence 4
EFPPPPPDVLQTSVDV [XIRP2, A4UGR9] confidence 4
DVVLQSFPPLPSAEIL [KIF23, Q02241] confidence 2
EAFPPPPHFSFPAPLS [SBNO2, Q9Y2G9] confidence 2
LWPDPPHFLYWSGFLG [PAX1, P15863] confidence 2
LLNFPPPLPALYELWE [LBR, Q14739] confidence 2
